Screening results as filed in PubChem BioAssay.
Cardio protect: protects H9c2 cardiomyocytes from peroxide injury; H2O2 injury protection, ATPLite, 2 h; protection from H2O2 cell death, % at 20 µM; actives 0.63% (n = 360,000); AID 588492;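 active means compounds giving at least 50% protection of heart cells from peroxide-induced death in the single-dose screen, raw or plate-pattern-corrected value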
Efflux pump mplx: blocks antifungal efflux pumps in multiplex yeast assay | S. cerevisiae Candida pump triplex, Nile Red efflux | inhibition, % at 10 µM | actives 0.44% (n = 330,000) | AID 485275;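 active means plate passing quality check with inhibition over a set limit, or well fluorescence over plate mean plus 4 SD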;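 further: Nile Red retained in pooled yeast measured as flow cytometry median fluorescence; higher means more Nile Red kept so more efflux inhibition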
Calb FLC: C. albicans growth modulation with fluconazole; growth inhibition, % (no concentration beside the values); C. albicans CaCi-2 (fluconazole-resistant clinical isolate) + fluconazole, Alamar Blue growth, 48 h; actives 0.57% (n = 300,000);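 active means growth inhibition above about 58% in most replicates, limit read from the data, passing the limit was not always enough; inconclusive means exactly half the replicates above a set limit; inactive means most replicates below a set limit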;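 further: all wells also contain fluconazole at 8 µg/ml as a sub-toxic cotreatment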
Cl transport mod: modulates chloride dependent transport by human KCC2 | B-score of Tl+ flux slope (higher = more flux/activation; lower = inhibition) at 10 µM | Q9H2X9 | KCC2 cells, thallium flux FluoZin-2 fluorescence | actives 2.2% (n = 190,000);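 active means thallium flux slope and its plate-corrected score both differing from the plate sample mean at a set confidence after two filtering rounds, in either direction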;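 further: slope of fluorescence scaled to starting intensity during 10 to 20 s after thallium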
PHOSPHO1 block: inhibitors of human PHOSPHO1 phosphatase | recombinant PHOSPHO1, absorbance phosphatase assay | inhibition, % at 13.3 µM | actives 1.1% (n = 290,000); in the data active means inhibition above about 60%
Target sequence (Q8TCT1 whole entry, looked up): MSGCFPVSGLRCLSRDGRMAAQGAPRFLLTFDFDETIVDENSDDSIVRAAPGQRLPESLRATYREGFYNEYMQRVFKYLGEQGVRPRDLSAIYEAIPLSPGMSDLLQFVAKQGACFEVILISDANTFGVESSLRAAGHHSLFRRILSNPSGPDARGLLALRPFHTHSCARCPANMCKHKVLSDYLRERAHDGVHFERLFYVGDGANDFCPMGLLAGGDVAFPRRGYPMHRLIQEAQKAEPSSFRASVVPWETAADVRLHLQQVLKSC
KCC2 secondary: confirmation of human KCC2 transport modulators. shares compounds with Cl transport mod. normalised thallium flux (F/F0 slope) at 10 µM. AID 1713. actives 15% (n = 3,700). HEK293-KCC2, thallium flux, FluoZin2 fluorescence; stronger effect = higher value;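 active means thallium flux slope above the same plate's solvent-only control mean plus 3 SD; inconclusive means the two replicate wells disagree; inactive means no significant difference from solvent-only control wells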
KCC2 bumet counter: bumetanide-insensitive thallium flux in KCC2 cells with ouabain, counter-screen. HEK293-KCC2 + bumetanide/ouabain, thallium flux FluoZin2; stronger effect = higher value. shares compounds with Cl transport mod. actives 49% (n = 3,700). normalized thallium flux at 10 µM;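 active means thallium entry rate above the same plate's blocked-transporter control wells by more than 3 SD; inconclusive means the two repeat wells disagree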;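 further: raw slope of fluorescence over initial fluorescence between 10 and 20 s after thallium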
KCC2 secondary2: KCC2 (human) modulation, second secondary assay. shares compounds with Cl transport mod. HEK293-KCC2, thallium flux FluoZin2 fluorescence; actives lie on both sides; F/F0 rise rate, 10–20 s post-thallium. normalized thallium flux at 10 µM. actives 23% (n = 3,700). AID 1715;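 active means thallium flux slope more than 3 SD above or below the plate's solvent-only control mean, mostly below; inconclusive means the two repeat wells disagreed; inactive means no significant shift from solvent-only controls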
HEK counter1: parental HEK flux effect, counter-screen. HEK293 parental cells, thallium flux FluoZin2, ouabain; baseline-ratio fluorescence slope, 10–20 s after thallium. thallium flux rate (normalised fluorescence) at 10 µM. actives 46% (n = 3,700). shares compounds with Cl transport mod;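 active means thallium flux rate significantly above the same plate's solvent-only control wells, beyond their mean plus 3 SD; inconclusive means the two replicate wells gave conflicting results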
KCC2 retest ouab: confirmation of human KCC2 modulators with ouabain; shares compounds with Cl transport mod; HEK293-KCC2, thallium flux FluoZin2 fluorescence; bidirectional: low = inhibitor, high = activator; raw Tl+ flux slope (below DMSO = inhibition, above = activation) at 10 µM; actives 48% (n = 3,700);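 active means thallium flux slope beyond 3 SD from same-plate DMSO control mean in most replicates, usually higher, sometimes lower; inconclusive means repeat tests gave conflicting results; inactive means no significant difference from controls in most replicates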;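 further: slope of initial-normalized fluorescence between seconds 10 and 20 after thallium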
HEK counter2: parental HEK flux effect, counter-screen 2 | shares compounds with Cl transport mod | AID 1718 | HEK293 parental, thallium flux FluoZin-2 fluorescence slope | thallium flux slope at 10 µM | actives 33% (n = 3,700);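 active means thallium flux slope above the same plate's solvent-control mean plus 3 SD in both duplicate wells; inconclusive means duplicate wells that disagreed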;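 further: run without ouabain in cells lacking the KCC2 cotransporter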
Hits are given with their value; i = inactive; ? = inconclusive; nt = no result given. Shown are actives, neighbours in structure and some others; about 3.3% of the full set was active somewhere.

SMILES	Cardio protect	Efflux pump mplx	Calb FLC	Cl transport mod	PHOSPHO1 block	KCC2 secondary	KCC2 bumet counter	KCC2 secondary2	HEK counter1	KCC2 retest ouab	HEK counter2
CC(NC(=O)CCc1nnc(-c2ccc(-c3ccccc3)cc2)o1)c1nccs1 (centres undefined)	i	i	i	-4.1	i	i	i	0.024	i	i	i
Cc1cc(C)cc(N(C(=O)c2csnn2)C(C(=O)NC2CCCC2)c2cccnc2)c1 (centres undefined)	i	i	i	nt	i	nt	nt	nt	nt	nt	nt
COCCC(=O)N1CCC(Oc2ccc(C(=O)NCCc3ccccn3)cc2)CC1	i	i	i	nt	i	nt	nt	nt	nt	nt	nt
CC1=CC(C)(C)n2c(O)c(N=NC(N)=S)c3c(C)ccc1c32	i	i	i	3.8	i	i	0.012	i	0.016	i	?
CN(N)c1nc(C(F)(F)F)nc2ccccc12	i	i	i	i	i	nt	nt	nt	nt	nt	nt
O=S(=O)(Nc1ccccc1N1CCCCC1)c1ccc(F)cc1F	i	i	i	19	i	0.013	0.038	i	0.012	i	0.012
CCN1C(c2ccc(F)cc2)=CS/C1=C(\C#N)c1nnc2n1-c1ccccc1SC2	i	i	i	-5.1	i	i	i	i	i	0.015	i
COc1ccc(/C=C2\CCc3ccccc3C2=O)cc1CN1CCOCC1	i	i	i	-5	i	?	?	0.023	i	?	i
CC(=O)NCCc1ccc(S(=O)(=O)Nc2ccc(NC(=O)c3ccc(F)cc3)cc2)cc1	i	i	i	nt	i	nt	nt	nt	nt	nt	nt
COc1cccc(NC(=O)C2(C)CCN2C(=O)Cc2cccc3ccccc23)c1 (centres undefined)	i	nt	nt	nt	nt	nt	nt	nt	nt	nt	nt
CCOC(=O)c1sc(NC(=S)NC(=O)c2ccccc2)nc1C	i	i	i	54	i	i	0.089	0.071	0.063	0.081	0.055
Cn1cncc1C#Cc1ccc2cc(C3(O)CCCCC3)oc(=O)c2c1	i	i	nt	nt	nt	nt	nt	nt	nt	nt	nt
O=C(N/N=C/c1cc([N+](=O)[O-])cc(Br)c1O)C12CC3CCC(CC(C3)C1)C2	i	i	i	8.3	i	i	0.017	i	0.012	?	?
Cc1ccc(N2C(=O)C3Sc4[nH]c(=O)sc4C(c4ccccc4)C3C2=O)cc1 (centres undefined)	i	i	nt	-10	i	i	0.011	0.023	0.01	0.0098	i
CCCc1c(-c2ccc(O)cc2)nn(-c2ccc(O)cc2)c1-c1ccc(O)cc1	i	i	nt	-2.5	i	i	i	i	?	i	i
N#Cc1ccsc1NC(=O)c1ccc(Cl)c([N+](=O)[O-])c1	i	i	i	-5.3	i	i	i	0.022	i	?	i
C[C@]12c3[nH]c4ccccc4c3CCN1C(=O)C(CC(=O)NCCC1=CCCCC1)C[C@@H]2C(=O)N1CCCCC1 (some centres undefined)	i	i	nt	nt	nt	nt	nt	nt	nt	nt	nt
Cn1cnc2c1c(=O)[nH]c(=O)n2C	nt	i	nt	i	i	i	i	i	i	i	i
COc1ccc(C(=O)NC(=S)N2CCCCC2)cc1	i	i	i	i	i	nt	nt	nt	nt	nt	nt
CCOC(=O)COc1cc(-n2c(=S)[nH]c3ccccc3c2=O)c(Cl)cc1Cl	i	i	i	4.3	i	i	0.022	i	0.013	?	0.016
CC(=O)C1=CCC(c2ccc(Br)cc2)N(S(=O)(=O)c2ccc(C)cc2)C1 (centres undefined)	i	nt	nt	nt	nt	nt	nt	nt	nt	nt	nt
Cc1cc(C)c(C#N)c(OCC(=O)c2ccccc2)n1	i	i	i	i	i	i	i	?	i	i	i
CCOC(=O)c1ccc(C(=O)OCC)c(NC(=S)Nc2ccc([N+](=O)[O-])cc2OC)c1	i	i	i	10	i	0.013	0.031	i	0.024	0.033	0.014
Cc1cccc(-n2c(-c3ccoc3C)n[nH]c2=S)c1	i	i	i	i	i	nt	nt	nt	nt	nt	nt
CCOC(=O)CSC1=C(C#N)C(c2ccc(C)s2)CC(=O)N1 (centres undefined)	i	i	i	nt	i	nt	nt	nt	nt	nt	nt
SMILES	Cardio protect	Efflux pump mplx	Calb FLC	Cl transport mod	PHOSPHO1 block	KCC2 secondary	KCC2 bumet counter	KCC2 secondary2	HEK counter1	KCC2 retest ouab	HEK counter2
CCOc1cc(CNCCc2ccc(S(N)(=O)=O)cc2)cc(Cl)c1OCc1ccccc1	i	i	i	nt	i	?	i	i	i	i	i
COc1ccc(S(=O)(=O)N(C)c2ccc(C(=O)Nc3ccccc3C(=O)N3CCOCC3)cc2)cc1OC	i	i	i	nt	i	nt	nt	nt	nt	nt	nt
Cc1ccc(C)c(NC(=O)CSc2ncnc3nc[nH]c23)c1	i	i	i	i	i	nt	nt	nt	nt	nt	nt
CCc1cccc(CC)c1NC(=S)NCCc1c(C)[nH]c2ccccc12	i	i	i	-3.8	i	i	?	i	?	i	i
CCCCn1c(-c2csc(CCC)c2)n[nH]c1=S	i	i	i	37	i	?	0.08	0.044	0.032	0.041	0.031
O=C(Cn1cnc2scc(-c3ccc(F)cc3)c2c1=O)N1CCOCC1	i	i	i	i	i	nt	nt	nt	nt	nt	nt
O=c1cc(-c2ccccc2)nc2nc(SCc3ccccc3)[nH]n12	i	i	i	nt	i	i	i	i	i	0.015	i
CC(C)n1c(SCC(=O)Nc2ccccc2N2CCOCC2)nc2c1c(=O)n(C)c(=O)n2C	i	i	i	nt	i	i	i	i	i	i	i
O=c1cc(-c2c(F)c(F)c(F)c(F)c2F)oc2c(F)c(F)c(F)c(F)c12	nt	i	i	-2.7	i	i	?	i	i	i	i
CCCc1cc(-c2n[nH]c(=S)n2CC)cs1	i	i	i	nt	i	0.013	0.02	i	0.014	i	0.012
Fc1ccc(-c2csc(=S)[nH]2)cc1	i	i	i	83	i	0.039	0.11	0.047	0.075	0.087	0.025
CCC(c1nnnn1C(C)(C)CC)N(CCCO)Cc1cc2cc(C)cc(C)c2[nH]c1=O (centres undefined)	i	nt	i	i	i	nt	nt	nt	nt	nt	nt
COc1cccc(NC(=O)COC(=O)c2c(C)nn(-c3ccccc3)c2C)c1	i	i	nt	nt	nt	nt	nt	nt	nt	nt	nt
CCCCn1c(=S)[nH]c2ccc(N3CCOCC3)cc2c1=O	nt	i	i	12	i	0.014	0.031	i	0.03	0.032	0.016
O=C(NC(=S)NCc1ccc2c(c1)OCO2)c1ccccc1	i	i	i	12	i	i	0.019	i	0.009	?	?
O=c1[nH]c(CSc2nnc(-c3ccncc3)n2Cc2ccco2)nc2ccccc12	i	i	i	nt	i	nt	nt	nt	nt	nt	nt
Cc1cccc(C(=O)NC(=S)Nc2ccc(S(=O)(=O)N(C)c3ccccc3)cc2)c1	i	i	i	2.5	i	i	0.014	i	i	0.026	0.012
